Read-out in assay [1]: Protein phosphatase 2A (PPP2R4), PTPA (gene 5524)
The experiment in a line: LTEA_HepaRG_PPP2R4: Life Technologies and Expression Analysis (LTEA) Assay for Protein phosphatase 2A (PPP2R4) using HepaRG (AID 2283522). The conditions noted are these: mRNA level, 48 h; actives raise or lower the signal. The method in brief: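 Cells were plated, cultured 48 h, switched to serum-free induction medium, then dosed for 48 h (8 points, max 100 uM, 0.5% DMSO). RNA was isolated and PPP2R4 expression measured by TaqMan qRT-PCR.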

Read-out in assay [2]: solute carrier (SLC22A1), SLC22A1 (gene 6580)
The experiment in a line: LTEA_HepaRG_SLC22A1: Life Technologies and Expression Analysis (LTEA) Assay for solute carrier (SLC22A1) using HepaRG (AID 2283524). The conditions noted are these: mRNA level, 48 h; actives raise or lower the signal. The method in brief: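 qRT-PCR readout (TaqMan, Fluidigm arrays) of SLC22A1 transcript, normalized to three housekeeping genes; bidirectional curve fit relative to 0.5% DMSO vehicle. Differentiated human HepaRG cells, 48 h chemical exposure, top concentration 100 uM, half-log steps, eight points.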

Read-out in assay [3]: Pyruvate Dehydrogenase Kinase 4 (PDK4), PDK4 (gene 5166)
Description: LTEA_HepaRG_PDK4: Life Technologies and Expression Analysis (LTEA) Assay for Pyruvate Dehydrogenase Kinase 4 (PDK4) using HepaRG (AID 2283525). Particulars: mRNA level, 48 h; actives raise or lower the signal. A digest of the protocol: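 HepaRG (human liver line), 48 h chemical exposure, 8-pt half-log CRC top 100 uM, 0.5% DMSO vehicle, duplicates. Readout: TaqMan qRT-PCR of PDK4 mRNA, housekeeping-normalized; gain/loss fit relative to DMSO baseline.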

Read-out in assay [4]: NAD(P)H dehydrogenase [quinone] 1 (NQO1), NQO1 (gene 1728)
The experiment in a line: LTEA_HepaRG_NQO1: Life Technologies and Expression Analysis (LTEA) Assay for NAD(P)H dehydrogenase [quinone] 1 (NQO1) using HepaRG (AID 2283526). The conditions noted are these: mRNA level, 48 h; actives raise or lower the signal. A digest of the protocol:
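Transcript induction or suppression is quantified by qRT-PCR in human HepaRG liver cells dosed for 48 hours. Eight half-log concentrations topping at 100 uM are used, with 0.5% DMSO as vehicle and baseline.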

Read-out in assay [5]: Nuclear factor erythroid 2-related factor 2 (Homo sapiens) (UniProt Q16236)
Description: LTEA_HepaRG_NFE2L2: Life Technologies and Expression Analysis (LTEA) Assay for Nuclear factor erythroid 2-related factor 2 (NFE2L2) Transcription Factor using HepaRG (AID 2283527).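 For outcome: TaqMan qRT-PCR transcript level normalised to ACTB GAPDH and POLR2A housekeeping genes.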 The conditions noted are these: mRNA level, 48 h; actives raise or lower the signal. The method in brief: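 HepaRG, 48 h dosing, 8-pt half-log series from 100 uM in 0.5% DMSO, duplicates. Read-out: NFE2L2 mRNA by qRT-PCR (ACTB/GAPDH/POLR2A normalization). Bidirectional curve fit vs DMSO baseline.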

Read-out in assay [6]: succinate dehydrogenase complex iron sulfur subunit B (SDHB), SDHB (gene 6390)
The experiment in a line: LTEA_HepaRG_SDHB: Life Technologies and Expression Analysis (LTEA) Assay for succinate dehydrogenase complex iron sulfur subunit B (SDHB) using HepaRG (AID 2283528). Particulars: mRNA level, 48 h; actives raise or lower the signal. The method in brief:
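Readout is SDHB transcript level by qRT-PCR, normalised to three housekeeping genes and fitted bidirectionally against 0.5% DMSO vehicle. Human HepaRG cells were treated for 48 h at up to 100 uM.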

Read-out in assay [7]: Signal transducer and activator of transcription 3 (Homo sapiens) (UniProt P40763)
The experiment in a line: LTEA_HepaRG_STAT3: Life Technologies and Expression Analysis (LTEA) Assay for Signal transducer and activator of transcription (STAT3) using HepaRG (AID 2283529). The conditions noted are these: mRNA level, 48 h; actives raise or lower the signal. A digest of the protocol:
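HepaRG, 48 h exposure, 8-pt half-log series (top 100 uM), 0.5% DMSO vehicle, duplicates. Readout: STAT3 transcript by Fluidigm qRT-PCR, housekeeping-normalized; bidirectional fit vs DMSO baseline.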

Read-out in assay [8]: solute carrier (SLCO1B1), SLCO1B1 (gene 10599)
Description: LTEA_HepaRG_SLCO1B1: Life Technologies and Expression Analysis (LTEA) Assay for solute carrier (SLCO1B1) using HepaRG (AID 2283530). Particulars: mRNA level, 48 h; actives raise or lower the signal. The method in brief:
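Differentiated human HepaRG cells, plated 48 h, switched to serum-free induction medium and exposed in duplicate for 48 h to 8 half-log concentrations (top 100 uM) in 0.5% DMSO. SLCO1B1 mRNA by TaqMan qRT-PCR, normalized to ACTB/GAPDH/POLR2A.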

Read-out in assay [9]: Transforming Growth Factor (TGFA), TGFA (gene 7039)
Description: LTEA_HepaRG_TGFA: Life Technologies and Expression Analysis (LTEA) Assay for Transforming Growth Factor (TGFA) using HepaRG (AID 2283532). Particulars: mRNA level, 48 h; actives raise or lower the signal. The method in brief:
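qRT-PCR read-out of TGFA transcript, normalized to three housekeeping genes, fitted bidirectionally against 0.5% DMSO baseline. Human HepaRG cultures received chemicals for 48 h at eight half-log concentrations, top 100 uM.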

Read-out in assay [10]: Transforming Growth Factor (TGFB1), TGFB1 (gene 7040)
The experiment in a line: LTEA_HepaRG_TGFB1: Life Technologies and Expression Analysis (LTEA) Assay for Transforming Growth Factor (TGFB1) Transporter using HepaRG (AID 2283533). Particulars: mRNA level, 48 h; actives raise or lower the signal. The method in brief:
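Differentiated human HepaRG cells in serum-free induction medium were exposed in duplicate for 48 h to eight concentrations (top 100 uM, half-log steps, 0.5% DMSO). TGFB1 mRNA was quantified by qRT-PCR, normalized to ACTB, GAPDH, POLR2A, and fitted bidirectionally against DMSO.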

Read-out in another assay: TIMP1, TIMP1 (gene 7076)
The experiment in a line: LTEA_HepaRG_TIMP1: Life Technologies and Expression Analysis (LTEA) Assay for TIMP1 using HepaRG (AID 2283534). The conditions noted are these: mRNA level, 48 h; actives raise or lower the signal. The method in brief:
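Differentiated human HepaRG cells in serum-free induction medium were exposed 48 h to chemicals (8 half-log concentrations, top 100 uM, 0.5% DMSO). TIMP1 mRNA was quantified by TaqMan qRT-PCR, normalized to ACTB/GAPDH/POLR2A; bidirectional fit versus DMSO.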

Read-out in assay [11]: Thyroid Hormone Responsive (THRSP), THRSP (gene 7069)
The experiment in a line: LTEA_HepaRG_THRSP: Life Technologies and Expression Analysis (LTEA) Assay for Thyroid Hormone Responsive (THRSP) using HepaRG (AID 2283536). Particulars: mRNA level, 48 h; actives raise or lower the signal. A digest of the protocol: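 qRT-PCR read-out (Fluidigm TaqMan), housekeeping-normalized (ACTB/GAPDH/POLR2A). HepaRG, 48 h chemical exposure, 8-pt half-log series from 100 uM in 0.5% DMSO, duplicates. Bidirectional curve fit vs 0.5% DMSO baseline.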

Read-out in assay [12]: Cellular tumor antigen p53 (Homo sapiens) (UniProt P04637)
Description: LTEA_HepaRG_TP53: Life Technologies and Expression Analysis (LTEA) Assay for Tumor Protein P53 (TP53) using HepaRG (AID 2283537). The conditions noted are these: mRNA level, 48 h; actives raise or lower the signal. A digest of the protocol: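 Read-out is TP53 transcript level by microfluidic qRT-PCR, normalised to three housekeeping genes and fitted bidirectionally against DMSO. Human HepaRG cells received compounds for 48 h, highest concentration 100 uM.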

Read-out in assay [13]: UDP glucuronosyltransferase (UGT1A1), UGT1A1 (gene 54658)
Description: LTEA_HepaRG_UGT1A1: Life Technologies and Expression Analysis (LTEA) Assay for UDP glucuronosyltransferase (UGT1A1) using HepaRG (AID 2283538). Particulars: mRNA level, 48 h; actives raise or lower the signal. A digest of the protocol: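 Cells are plated, cultured 48 h, switched to serum-free induction medium, then dosed 48 h at eight concentrations (max 100 uM, 0.5% DMSO). RNA is isolated and UGT1A1 expression measured by qRT-PCR; changes versus DMSO are fitted in both directions.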

Assay [14] in a line: LTEA_HepaRG_LDH_cytotoxicity: Cytotoxicity Assessment in the Life Technologies and Expression Analysis (LTEA) Assay (AID 2283563; active = hit-call score of the fitted dose curve at least 0.9, where 1 is the maximum;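 for AC50: LDH activity released into spent culture medium as a marker of cell death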). A digest of the protocol: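 Differentiated human HepaRG cells, plated 48 h beforehand, were switched to serum-free induction medium and exposed for 48 h to eight half-log concentrations (top 100 uM) in 0.5% DMSO. LDH was measured in spent medium; activity was fitted relative to DMSO vehicle.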

SMILES strings stand for the structures. Several values for one entry are separate records, joined by “and”; a condition that tells them apart may be missing. Equal values may be shown once. Activity calls are given as the source filed them. Rule for the calls, unless noted: active = hit-call score of the fitted dose curve at least 0.9, where 1 is the maximum; inactive = score below 0.9.

Sequence of Signal transducer and activator of transcription 3 (Homo sapiens) (P40763 whole entry, looked up): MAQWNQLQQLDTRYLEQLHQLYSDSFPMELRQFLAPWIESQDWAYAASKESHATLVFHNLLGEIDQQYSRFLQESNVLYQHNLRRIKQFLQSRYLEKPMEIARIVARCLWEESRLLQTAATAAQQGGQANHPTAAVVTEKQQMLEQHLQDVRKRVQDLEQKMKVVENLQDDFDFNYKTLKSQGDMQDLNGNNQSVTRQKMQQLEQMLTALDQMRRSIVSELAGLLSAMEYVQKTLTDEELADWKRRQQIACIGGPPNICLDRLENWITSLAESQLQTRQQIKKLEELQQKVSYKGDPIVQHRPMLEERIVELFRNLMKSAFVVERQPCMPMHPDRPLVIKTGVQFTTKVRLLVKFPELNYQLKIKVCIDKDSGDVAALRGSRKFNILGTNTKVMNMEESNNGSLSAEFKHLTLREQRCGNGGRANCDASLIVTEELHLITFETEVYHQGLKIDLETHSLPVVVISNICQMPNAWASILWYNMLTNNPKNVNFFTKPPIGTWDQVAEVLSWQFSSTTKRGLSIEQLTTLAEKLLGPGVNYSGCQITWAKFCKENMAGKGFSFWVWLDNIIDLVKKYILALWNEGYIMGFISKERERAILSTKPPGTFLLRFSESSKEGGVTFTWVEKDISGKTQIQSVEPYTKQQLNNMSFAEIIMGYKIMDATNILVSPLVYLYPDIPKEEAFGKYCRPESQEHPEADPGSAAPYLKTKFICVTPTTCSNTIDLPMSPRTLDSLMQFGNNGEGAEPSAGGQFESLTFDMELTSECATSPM
Sequence of Cellular tumor antigen p53 (Homo sapiens) (P04637 whole entry, looked up): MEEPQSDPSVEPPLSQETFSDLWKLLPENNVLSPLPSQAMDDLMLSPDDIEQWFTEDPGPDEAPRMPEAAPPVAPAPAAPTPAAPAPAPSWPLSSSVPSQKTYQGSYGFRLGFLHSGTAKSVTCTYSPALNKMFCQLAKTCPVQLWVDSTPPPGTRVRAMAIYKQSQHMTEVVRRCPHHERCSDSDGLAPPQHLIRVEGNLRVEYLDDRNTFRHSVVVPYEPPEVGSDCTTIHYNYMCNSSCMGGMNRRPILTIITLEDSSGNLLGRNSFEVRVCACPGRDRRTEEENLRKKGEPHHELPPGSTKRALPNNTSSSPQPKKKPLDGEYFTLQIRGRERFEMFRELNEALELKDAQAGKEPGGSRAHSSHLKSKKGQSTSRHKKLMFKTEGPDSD
Sequence of Nuclear factor erythroid 2-related factor 2 (Homo sapiens) (Q16236 whole entry, looked up): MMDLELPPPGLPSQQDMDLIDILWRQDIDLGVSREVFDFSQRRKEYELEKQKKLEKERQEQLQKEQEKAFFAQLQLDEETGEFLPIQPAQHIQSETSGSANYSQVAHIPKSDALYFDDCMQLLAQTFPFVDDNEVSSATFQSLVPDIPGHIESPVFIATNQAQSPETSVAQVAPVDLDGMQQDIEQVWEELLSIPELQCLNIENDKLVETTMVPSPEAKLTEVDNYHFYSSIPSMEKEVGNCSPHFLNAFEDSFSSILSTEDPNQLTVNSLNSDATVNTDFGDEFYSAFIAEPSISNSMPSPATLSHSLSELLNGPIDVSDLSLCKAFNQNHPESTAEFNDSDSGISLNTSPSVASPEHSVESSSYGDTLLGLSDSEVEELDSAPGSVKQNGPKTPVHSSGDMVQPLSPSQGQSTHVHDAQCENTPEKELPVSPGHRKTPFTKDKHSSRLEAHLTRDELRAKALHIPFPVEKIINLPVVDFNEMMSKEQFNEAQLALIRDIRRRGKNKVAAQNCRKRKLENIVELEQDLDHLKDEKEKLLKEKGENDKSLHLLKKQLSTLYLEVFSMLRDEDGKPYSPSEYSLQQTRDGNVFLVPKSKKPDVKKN

On to `ClC1C(Cl)C(Cl)C(Cl)C(Cl)C1Cl` (centres undefined), for which the outcome in [1], in assay [2], in [3], in [4], in [5] and in assay [6] was inactive. Further, the outcome was “inactive” in [7]; “inactive” in assay [8]; “inactive” in [9]; “inactive” in assay [10]; “inactive” with TIMP1, TIMP1 (gene 7076); “inactive” in assay [11]. Further, the call in assay [12] and in [14] was inactive. The AC50 in assay [13] was 780 nM (active) and 3.95 µM (active).

`O=[N+]([O-])/N=C1\NCCN1Cc1ccc(Cl)nc1`: the concentration at half-maximal activity (AC50) in [1] was 24.3 µM (active); in assay [2], 50 µM (active); in [3], 34.4 µM (active); in assay [4], 29.1 µM (active); in [5] it was 18.9 µM (active); in assay [6] it was 25.8 µM (active). Also, the concentration at half-maximal activity (AC50) was 20.1 µM (active) in assay [7], 50 µM (active) in assay [8] and 50 µM (active) in [11]. Moreover, the outcome in assay [9] was “inactive”; in assay [10] it was “inactive”; with TIMP1, TIMP1 (gene 7076), “inactive”; in [13], “inactive”; in [14], “inactive”.

As for `CCN(CC)C(=O)SCc1ccc(Cl)cc1`, the molecule was classed as inactive in assay [1], in assay [2], in [3], in [4], in [5] and in assay [6]. Also, the outcome in assay [7] was “inactive”; in assay [8] it was “inactive”; in assay [9], “inactive”; in assay [10], “inactive”; with TIMP1, TIMP1 (gene 7076) it was “inactive”; in assay [11], “inactive”. For the same molecule, the result in assay [12], in [13] and in assay [14] was inactive.

In the case of `CC1(c2ccc(Oc3ccccc3)cc2)OC(=O)N(Nc2ccccc2)C1=O` (centres undefined), the AC50 in assay [1] was 12.1 µM (active); in assay [2], 13.5 µM (active); in assay [3], 32.1 µM (active); in assay [4], 50.2 µM (active); in assay [5], 23 µM (active); in assay [7] it was 50.2 µM (active). The AC50 in [8] was 30.6 µM (active); in assay [9] it was 8.82 µM (active); in assay [11] it was 24.1 µM (active); in assay [12] it was 12.9 µM (active); in assay [14], 50.2 µM (active). The outcome in assay [6] was “inactive”; in [10] it was “inactive”; in the assay with TIMP1, TIMP1 (gene 7076), “inactive”; in assay [13] it was “inactive”.

With `COc1nn(CSP(=S)(OC)OC)c(=O)s1`, the molecule was called inactive in [1], in assay [2], in [3], in [4], in [5] and in assay [6]. Moreover, the outcome in assay [7] was “inactive”; in [8], “inactive”; in assay [9], “inactive”; in assay [10] it was “inactive”; with TIMP1, TIMP1 (gene 7076), “inactive”; in [11], “inactive”. Further, the molecule was called inactive in assay [12] and in assay [14]. The AC50 in assay [13] was 15.1 µM (active).

By AC50 is commonly meant the midpoint of the concentration-response curve, whichever way the signal moves.

(Values after PubChem BioAssay (EPA / NIEHS).)
